Source: PubChem (National Center for Advancing Translational Sciences (NCATS))
In the library only some 0.71% were active in any assay of this set; here they are far more common.
TexasRed fluor – Total Fluorescence Counterscreen for Inhibitors of the Interaction of Thyroid Hormone Receptor and Steroid Receptor Coregulator 2 | TRb/SRC2 Texas Red total fluorescence interference | Potency, µM (titrated, usually from 106 µM), inactives show at the top dose fluorescence change, negative = quenching | 280,000 tested, 0.29% active; active = well fitted curve in either direction with a large enough effect; inconclusive = small, poorly fitted or top-dose-only effect; also: % is scaled to controls: 0 for no effect and ±100 for the full control effect
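Flags fluorescent or light-absorbing compounds by total fluorescence, S + 2P, at 555 nm excitation and 632 nm emission. Mixture: 20 nM Texas Red SRC2 peptide, 0.6 uM human TRb LBD, 1 uM T3, 5% DMSO; compound exposure 5 h at ambient temperature.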
BLM inh-1 – qHTS Assay for Inhibitors of Bloom's syndrome helicase (BLM); Potency, µM (doses to about 56.1 µM), inactives show at the highest dose activity change, negative = inhibition, most hits filed as inhibitors; RecQ-like DNA helicase BLM (Homo sapiens), P54132; AID 2528, 2010; recombinant BLM DNA unwinding, fluorescence dequenching; 350,000 tested, 0.2% active;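 also: plate controls were vehicle for no effect and no enzyme for full effect; nearly all actives have a fitted effect of over 35% in size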
ERG-DNA inh – qHTS for Small Molecule Inhibitors of the ERG Ets/DNA interaction. Transcriptional regulator ERG (Homo sapiens), P11308. fluorescence polarization, His-ERG Ets domain / labelled DNA. Potency, µM (series often up to 76.9 µM), for inactives: top-dose FP activity, negative = inhibition, usual class: inhibitors. 370,000 tested, 0.028% active; active = well fitted inhibition curve with a large enough effect in the polarisation, with a control signal flat; inconclusive = small, poorly fitted or top-dose-only effect, or effect the other way, or a change in a side signal; inactive = no such curve, though single readings can be large or run the other way; the % refers to the polarisation;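 also: polarization taken with two DNA probes labelled with fluorescein and Texas red; % of control where 0% means no effect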
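His-tagged ERG Ets domain (1 uM in the protein solution; 300mM KCl, 50mM Tris-HCl, 1mM EDTA, 1mM DTT, pH 7.5) received compound, then a probe mix of 5 nM fluorescein-DNA and 100nM Texas-615-DNA. Fluorescence polarization was read for both dyes.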
TRb-SRC2 inh – qHTS for Inhibitors of the Interaction of Thyroid Hormone Receptor and Steroid Receptor Coregulator 2. TRbeta-SRC2 peptide binding, fluorescence polarization; receptor liganded with 1 µM T3. Potency, µM (highest dose often 106 µM), for the others: at the highest dose activity change, negative = inhibition, most hits filed as inhibitors. Thyroid hormone receptor beta (Homo sapiens), P10828. 280,000 tested, 0.065% active;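 also: plate controls were bound peptide for no effect and peptide without receptor for full effect; nearly all actives have a fitted effect of over 50% in size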
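Human TRb LBD (0.6 uM) plus Texas Red-labeled SRC2 peptide (20 nM), 1uM T3, 5% DMSO, 5 hr at ambient temperature. Decreased polarization (555/632 nm) flags inhibition; data normalized to free and bound peptide controls.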
RECQ1 inh-1 – qHTS Assay for Inhibitors of RecQ-Like Dna Helicase 1 (RECQ1); RECQ1 DNA unwinding, red fluorescence kinetic read; AID 2549, 2010; 240,000 tested, 0.54% active; ATP-dependent DNA helicase Q1 (Homo sapiens), P46063; Potency, µM (titrated, usually from 57.3 µM), for the others: top-dose activity, negative = inhibition, hits mostly inhibitors;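 also: plate controls were vehicle for no effect and no enzyme for full effect; nearly all actives have a fitted effect of over 30% in size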
Target sequence (P46063 whole entry, looked up): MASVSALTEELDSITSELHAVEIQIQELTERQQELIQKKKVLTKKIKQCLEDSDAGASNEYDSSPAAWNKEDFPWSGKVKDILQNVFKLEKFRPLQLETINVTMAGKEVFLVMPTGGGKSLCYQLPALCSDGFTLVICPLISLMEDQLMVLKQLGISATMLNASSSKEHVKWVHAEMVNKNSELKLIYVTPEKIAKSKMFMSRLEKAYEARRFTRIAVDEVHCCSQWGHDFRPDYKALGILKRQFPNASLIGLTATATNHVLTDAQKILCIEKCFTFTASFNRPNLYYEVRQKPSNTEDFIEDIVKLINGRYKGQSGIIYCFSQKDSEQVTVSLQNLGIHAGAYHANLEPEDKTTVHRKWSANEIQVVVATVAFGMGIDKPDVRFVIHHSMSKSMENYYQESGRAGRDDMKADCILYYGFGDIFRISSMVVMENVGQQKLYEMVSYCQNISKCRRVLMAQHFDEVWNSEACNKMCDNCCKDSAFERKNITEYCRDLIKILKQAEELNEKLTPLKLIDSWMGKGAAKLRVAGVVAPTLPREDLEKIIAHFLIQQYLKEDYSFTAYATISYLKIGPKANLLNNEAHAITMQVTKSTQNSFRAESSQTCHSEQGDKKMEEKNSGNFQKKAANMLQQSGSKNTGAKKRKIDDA
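RECQ1T1 50 nM; forked duplex (20 bp + 30-nt ss tails) 200 nM, ATP 2 mM final; pH 8.0, 2 mM MgCl2, 2.5 ug/ml poly(dI-dC); 15 min compound preincubation; discontinuous kinetic read over 2 h at RT.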
RGS12 GoLoco inh – qHTS Assay for Inhibitors of RGS12 GoLoco Motif Activity (Red Fluorophore). Guanine nucleotide-binding protein G(i) subunit alpha-1 (Homo sapiens), P63096. Gai1:RGS12 GoLoco peptide FP, rhodamine, 10 min. Potency, µM (series often up to 61.6 µM), for the others: at the highest dose activity, negative = inhibition, actives largely listed as inhibitors. 230,000 tested, 0.44% active; active = well fitted inhibition curve with a large enough effect, not every such curve was filed as active; inactive = no such curve, though single readings can be large or run the other way; also: % is scaled to controls: 0 for no effect and ±100 for the full control effect; nearly all actives have a fitted effect of over 30% in size
BLM inh-2 – qHTS Confirmation Assay for Inhibitors of Bloom's syndrome helicase (BLM) | BLM DNA unwinding, fluorescence quenching, biochemical | 220 tested, 40% active | Potency, µM, for the others: max response, negative = inhibition, most hits filed as inhibitors | shares compounds with BLM inh-1 | AID 2585, 2010;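 also: strand separation dequenches TAMRA so unwinding raises red fluorescence; series mostly up to about 69 µM; % is scaled to controls: 0 for no effect and ±100 for the full control effect; nearly all actives have a fitted effect of over 45% in size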
RECQ1 conf – Confirmation qHTS Assay for Inhibitors of RecQ-Like Dna Helicase 1 (RECQ1). 610 tested, 28% active. AID 2708, 2010. shares compounds with RECQ1 inh-1. RECQ1 helicase DNA unwinding, fluorescence. Potency, µM (doses to about 229 µM), for inactives: top-dose activity change, negative = inhibition, actives largely listed as inhibitors; also: % is scaled to controls: 0 for no effect and ±100 for the full control effect; nearly all actives have a fitted effect of over 45% in size
RECQ1 ADP FP – Counterscreen for RECQ1 Inhibitors: ADP Fluorescence Polarization Displacement Assay. shares compounds with RECQ1 inh-1. ADP fluorescence polarization displacement counterscreen. Potency, µM (highest dose often 228 µM), for the others: top-dose activity change, negative = inhibition, usual class: inhibitors. 530 tested, 27% active; also: % is scaled to controls: 0 for no effect and ±100 for the full control effect; nearly all actives have a fitted effect of over 45% in size
RECQ1 inh-2 – Confirmation qHTS Assay for Inhibitors of RecQ-Like Dna Helicase 1 (RECQ1) - Round 2 Cherry Picks. shares compounds with RECQ1 inh-1. recombinant RECQ1 DNA unwinding, red fluorescence. Potency, µM (doses to about 119 µM), for inactives: at the highest dose activity, negative = inhibition, most hits filed as inhibitors. 1,100 tested, 15% active. AID 504841, 2011; also: % is scaled to controls: 0 for no effect and ±100 for the full control effect; nearly all actives have a fitted effect of over 50% in size
Numbers without * were called inactive; i = inactive; ? = inconclusive; / = no result given; [ ] = another dose, or the depositor's remark. Unless noted, calls follow the shape of the dose curve; as a rule, active = well fitted curve in the direction sought with a large enough effect; inconclusive = small, poorly fitted or top-dose-only effect, or another doubt; inactive = no such curve, though single readings can be large; an effect the other way counts as inactive or inconclusive. Potency is read from the fitted curve at half-maximal effect.

SMILES	TexasRed fluor	BLM inh-1	ERG-DNA inh	TRb-SRC2 inh	RECQ1 inh-1	RGS12 GoLoco inh	BLM inh-2	RECQ1 inh-2	others
CC(=C/C=C/C(C)=C/C=C/C=C(C)/C=C/C=C(C)/C=C/C(=O)O)/C=C/C(=O)O	0%	/	/	-1%	-15%	16%	/	/
CC1CCC(O)([C@](C)(C(=O)O)c2ccccc2)CC1 (some centres not stated)	/	/	/	/	/	-3%[14.2 µM]	/	/
N#C/C(=C\c1ccc(C(=O)O)cc1)c1nc2sc3c(c2c(=O)[nH]1)CCCC3	0%	?	11%	7%	25µM*	36%	/	?
CC(=O)Nc1ccc(NC(=O)C(OC(=O)c2ccccc2)C(OC(=O)c2ccccc2)C(=O)O)cc1 (configuration not stated)	-2%	-3%	2%	0%	-5%	6%	/	/	RECQ1 conf=17%;RECQ1 ADP FP=?
CCOC(=O)c1ccc(N/C=C/C(=O)C(C)(C)C)cc1	0%	2%	-3%	2%	i	4%	/	/
CCOC(=O)CN1C(=O)S/C(=C/C=C/c2ccc(N(C)C)cc2)C1=O	?	?	146%	?	25µM*	2%	/	32µM*
CN(O)/C=C/C(=O)c1ccc(Br)cc1	-1%	-5%	3%	2%	-6%	-9%	/	/
COc1ccccc1-n1c(SCC(=O)Nc2cccc3ccccc23)nc(O)cc1=O	-4%	-18%	-1%	-1%	?	40%	/	-12%
COc1ccc2[nH]cc(CCNc3ncncc3-c3ccc(C(=O)N(C)C)cc3)c2c1	/	4%	/	/	i	8%	/	/
O=C1c2c(O)ccc(O)c2C(=O)c2c(NCCNCCO)ccc(NCCNCCO)c21	-10%	10µM*	-5%	-18%	3.5µM*	14%	/	/	RECQ1 conf=45µM*;RECQ1 ADP FP=5.6µM*
Cc1ccc(S(=O)(=O)N(C)C)cc1NC(=O)COC(=O)c1n[nH]c(=O)c2ccccc12	-3%	3%	-2%	-9%	-5%	5%	/	/	RECQ1 conf=13%;RECQ1 ADP FP=?
O=C(O)COc1ccc(/C=N/NC(=O)c2ccc(-c3csc(Nc4ccc(Cl)cc4)n3)cc2)cc1	-10%	3.5µM*	10%	18%	11µM*	13%	8.1µM*	/	RECQ1 conf=7.1µM*;RECQ1 ADP FP=?
CC(=O)Nc1sc2c(c1-c1nc3ccccc3s1)CCN(C(C)C)C2	4%	212%	?	1%	?	5%	459%	45µM*
O=C(CSc1nc2ccccc2n1CCc1ccccc1)c1ccc(O)c(O)c1	?	11µM*	-3%	6%	7.1µM*	12%	19µM*	?	RECQ1 conf=45µM*
O=C(O)c1cccc(N2C(=O)/C(=C/c3ccc(SCc4ccc(Cl)cc4)o3)SC2=S)c1	-21%	113%	34%	4%	22µM*	85%	/	/	RECQ1 conf=-87%[114 µM]
COc1ccc(S(=O)(=O)NCCCCCC(=O)O)cc1C(=O)O	2%	-4%	1%	-5%	-9%	2%	/	/	RECQ1 conf=10%;RECQ1 ADP FP=-7%
Cc1cc2n(n1)CCCN2C(=O)Nc1ccc(C)c(Cl)c1	0%	-2%	-1%	2%	/	/	/	/
Cc1cccc(N2CCN(C(=O)C3CCN(c4ncnc5c4nc4n5CCCCC4)CC3)CC2)c1C	?	-7%	?	4%	/	/	/	/
COc1cccc(=O)c2c(C)n(C)c(C)c12	-1%	-18%	-4%	-9%	?	-5%	/	-21%
N#C/C(=C\c1ccc(N2CCOCC2)o1)c1nc2ccccc2[nH]1	/	22µM*	?	/	32µM*	200%	?	?
COc1ccccc1/C=N/NC(=O)c1ccc(NC(=O)c2cccc([N+](=O)[O-])c2)cc1	-3%	0%	/	9%	-2%	-3%	/	/
O=C(O)C1Nc2c(O)cc(Cl)c([N+](=O)[O-])c2C2C=CCC12 (configuration not stated)	13µM*[quencher]	1.8µM*	9%	?	1.8µM*	10µM*	/	?
O=C(NC1CC1)c1cc(-c2ccco2)nc2ccccc12	-16%	14µM*	-5%	-1%	20µM*	-8%	20µM*	/	RECQ1 conf=20µM*;RECQ1 ADP FP=56µM*
CN(c1ccccc1)c1ccc(/C=C(\CCC(=O)O)c2nc3ccccc3s2)cc1[N+](=O)[O-]	-3%[53 µM]	22µM*	/	1%[53 µM]	?	3%	36µM*	13µM*
Cc1cc2cc(C(c3nnnn3Cc3ccco3)N3CCc4ccccc43)c(=O)[nH]c2cc1C (configuration not stated)	-9%	-24%	-3%	-7%	?	/	/	-7%
